The supplement of paper PMC10338343
± gives the standard deviation. Whole data set: some 8,200 sequences, median “pre-steady-state target cleavage rate” near 0.024, cut for the highest 2% near 1.3. This is one part of a sample in which the highest values are shown more often than they occur.

Tested on: MIWI (PIWIL1) piRISC loaded with L1MC piRNA (30 nt)
Assay: pre-steady-state target cleavage rate (min^-1); MIWI and MILI are mouse PIWI proteins and EfPiwi is from a freshwater sponge; tags in brackets are library labels; higher = faster piRNA-guided slicing of the target
Conditions: guide: L1MC piRNA 5'p-UAACUAAAUACUAUGCAAGCUGUAGGUCCU
Procedure: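 Cleave-'n-Seq: a library of target RNAs (target site embedded in constant flanks, ACAGCATTCCGCGTTAGTGATATCCG... 5' flank; DNA-blocked outside the site) at 0.1 nM was incubated with 1 nM active mouse MILI or MIWI piRISC (synthetic 5'-monophosphorylated piRNA guide) with or without 500 nM mouse GTSF1 at 33 °C for 1 min to 16 h. Uncleaved targets were sequenced and normalised to non-target controls, and the pooled three trials were fitted to a burst-and-steady-state model to give the pre-steady-state cleavage rate (min^-1; k3 is constrained to at most 1e-4). Sequence is the target site only; target names encode pairing extent (gX:gY) and contiguous / 1-mismatch / 2-mismatch / bulge geometry. Fits with R² ≤ 0 are excluded.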

[1] = auxiliary factor: 500 nM mouse GTSF1
[2] = auxiliary factor: none (no GTSF1)

| Sequence | pre-steady-state target cleavage rate [1] | pre-steady-state target cleavage rate [2] |
| --- | --- | --- |
| UCCUCGAUCAGCUUGCAUAGUAUUUAGUUA | 1.58 ± 0.056 | 0.0718 ± 0.013 |
| UCCUCCUACCGCUUGCAUAGUAUUUAGUUA | 1.34 ± 0.062 | 0.0565 ± 0.0099 |
| UGGACGUACAGCUUGCAUAGUAUUUAGUUA | 1.26 ± 0.051 | 0.0691 ± 0.012 |
| UCCUCGCUACAGCUUGCAUAGUAUUUAGUUA | 0.831 ± 0.05 | 0.0517 ± 0.0088 |
| AGGACCAACAGCUUGGAUAGUAUUUAGUUA | 1.41 ± 0.059 | 0.0681 ± 0.01 |
| UCCUGGUACAGCUUGCAUACAAUUUAGUAA | 0.0076 ± 0.0052 | – |
| UCGACCUAGCAGCUUGCAUAGUAUUUAGUUA | 1.34 ± 0.058 | 0.0726 ± 0.016 |
| UCCACCUUCAGGUUGCAUAGUAUUUAGUUA | 0.817 ± 0.1 | 0.0279 ± 0.0047 |
| UGGACCUACAGCUUGCAUAGAAUUUUCAAA | 0.239 ± 0.048 | – |
| AGGACCUACAGCUAGCAUAGUAAUUAGUUA | 0.745 ± 0.06 | 0.0091 ± 0.0021 |
| UCCUCGUACAGCUUGCAAAGUAUUUAGUUA | 1.32 ± 0.048 | 0.0595 ± 0.012 |
| AGGACCUACAGCUUGCAAUGUAUUUACAAA | 0.0775 ± 0.019 | – |
| UCCACCUAGAGCUUGCAUAGUAUUUAGUUA | 0.593 ± 0.06 | 0.0282 ± 0.0051 |
| UCCUCCUUCAGCUUGCAAAGUAUUUAGUUA | 1.16 ± 0.041 | 0.0323 ± 0.0072 |
| UCCACCUACAGCUUGCUAUGUAUUUAGAAA | 0.00878 ± 0.0045 | – |
| UCCUGAUACAGCUUGCAUAGUAUUUAGUUA | 1.15 ± 0.046 | 0.0816 ± 0.017 |
| UCGACGAUCAGCUUGCAUAGUAUUUAGUUA | 1.6 ± 0.047 | 0.0826 ± 0.017 |
| UGGACCUUCAGCUUGCAUAGUAUUUAGUAA | 1.07 ± 0.064 | 0.0524 ± 0.011 |
| UCCUGGAUGUCGAACCAUUGUAUAUAGUUA | < 0.0001 | – |
| UCCUGGUACAGCUUGCAUAGUUUAUAGUUA | 0.0594 ± 0.017 | 0.0135 ± 0.004 |
| UCCACCUACCGCUUGCAUAGUAUUUAGUUA | 1.11 ± 0.05 | 0.0544 ± 0.0086 |
| AGGACCCACAGCUUGCAUAGUAUUUAGUUA | 1.47 ± 0.093 | 0.0682 ± 0.0093 |

| Sequence | pre-steady-state target cleavage rate [1] | pre-steady-state target cleavage rate [2] |
| --- | --- | --- |
| UGGACCUACGAGCUUGCAUAGUAUUUAGUUA | 0.657 ± 0.11 | 0.0557 ± 0.013 |
| AGGACCUACAGCUUGCAUAGUUAAUUCAAA | 0.786 ± 0.23 | – |
| UCCUCCUACAGCUUACAUAGUAUUUAGUUA | 1.14 ± 0.031 | 0.0275 ± 0.0041 |
| UCCUGCUACAGGUUGCAUAGUAUUUACAAA | 0.117 ± 0.028 | – |
| AGGACCUUCAGCUUGCAUAGUAUUUUCAAA | 0.311 ± 0.038 | 0.00593 ± 0.0032 |
| UGGACCUACAGCUUGCAUAGUAUAUAGUUA | 0.892 ± 0.062 | 0.0341 ± 0.0087 |
| UCCUGGAUGUCGUGCAUAGUAUUUAGUUA | 0.031 ± 0.0083 | 0.00348 ± 0.0032 |
| UCGACCUUCAGCUUGCUUAGUAUUUAGUUA | 1.33 ± 0.05 | 0.0363 ± 0.0088 |
| UCGACCUACAGCUUGCAUAGUAUUAUAGUUA | 1.32 ± 0.076 | 0.0387 ± 0.007 |
| UCGUCGUACAGCUUGCAUAGUAUUUAGUUA | 1.31 ± 0.067 | 0.0685 ± 0.012 |
| UGGUCCUACAGCUUGCUUAGUAUUUAGUUA | 1.21 ± 0.035 | 0.0478 ± 0.0087 |
| UGGACGUACAGCUUGCAUAGUAUUUUGUUA | 0.75 ± 0.055 | 0.052 ± 0.009 |
| UCCUGGAUGUGCUUGCAUAGUAUUUACAUA | 0.08 ± 0.017 | 0.0058 ± 0.0031 |
| UCCUGGAUGUGCUAGCAUAGAAUUUAGUUA | 0.00695 ± 0.0028 | – |
| UCGACCUACUAGCUUGCAUAGUAUUUAGUUA | 0.784 ± 0.042 | 0.0512 ± 0.01 |
| AGGACCUACAGCUUGGUUAGUAUUUACAAA | 0.0786 ± 0.021 | – |
| UCCUGGAUGUCGAACGUAACUAUUUACUUA | < 0.0001 | – |
| UCCUGGAUCAGCUAGCAUAGUAUUUAGAUA | 0.226 ± 0.026 | 0.00546 ± 0.0022 |
| UCCUCCUACAGCUUGCAUAGUAUUUUAGUUA | 1.04 ± 0.044 | 0.0227 ± 0.0055 |
| AGGACCUAGAGCUUGCAUAGUUUUUAGUUA | 0.343 ± 0.023 | 0.0238 ± 0.0061 |
| AGGACCUACAGCUUGCAUAGUAUAUUCAAA | 0.419 ± 0.072 | – |
| UCGACCUACAGCUUGCAUAGUAGUUUAGUUA | 0.574 ± 0.031 | 0.0134 ± 0.0039 |

| Sequence | pre-steady-state target cleavage rate [1] | pre-steady-state target cleavage rate [2] |
| --- | --- | --- |
| AGGACCUACACCUUGCAUAGUAUUAAGUUA | 0.627 ± 0.054 | 0.0334 ± 0.0069 |
| UGGAGGUACAGCUUGCAUAGUAUUUAGUUA | 1.35 ± 0.064 | 0.0828 ± 0.015 |
| UCGACGUACAGCUUGCAUAGUAUUUAGAAA | 0.288 ± 0.026 | 0.0106 ± 0.0026 |
| UCGACCUACAGCUCGCAUAGUAUUUAGUUA | 1.55 ± 0.04 | 0.0682 ± 0.013 |
| UCCACCUACAGCUUGCUUAGAAUUUAGUUA | 0.2 ± 0.025 | 0.00583 ± 0.0018 |
| UGGACACUACAGCUUGCAUAGUAUUUAGUUA | 1.04 ± 0.063 | 0.0643 ± 0.0081 |
| UCGACGUACAGCUUGGAUAGUAUUUAGUUA | 1.24 ± 0.042 | 0.0503 ± 0.0083 |
| UCCUGCUAGAGCUUGCAUAGUAUUUACAAA | 0.186 ± 0.047 | – |
| UCCUGCUACAGUCUUGCAUAGUAUUUAGUUA | 0.643 ± 0.033 | 0.0274 ± 0.005 |
| AGGACCUACAGCUUGCAUAGAUUUUAGAAA | 0.247 ± 0.071 | – |
| UGGAGCUACAGCUUGCAUUGUAUUUAGUUA | 0.934 ± 0.038 | 0.0337 ± 0.0068 |
| UCCUGGUACUGCUUGCAUAGUAAUUAGUUA | 0.313 ± 0.047 | 0.0127 ± 0.0034 |
| AGCUCCUACAGCUUGCAUAGUAUUUAGUUA | 1.37 ± 0.053 | 0.0847 ± 0.013 |
| UGGACCAUACAGCUUGCAUAGUAUUUAGUUA | 1.3 ± 0.066 | 0.0868 ± 0.013 |
| UCCUGGAUGUCGAAGGAUAGUAUUUUGUUA | – | < 0.0001 |
| UCGACCCACAGCUUGCAUAGUAUUUAGUUA | 1.19 ± 0.044 | 0.0644 ± 0.011 |
| AGGAGCUACAGCAUGCAUAGUAUUUAGUUA | 1.37 ± 0.058 | 0.0574 ± 0.01 |
| UCCUGGAUGUGCUUGCAAAGUAUUUUGUUA | 0.0495 ± 0.008 | 0.0109 ± 0.0032 |
| ACGACCUACAGCUUGGAUAGUAUUUAGUUA | 1.68 ± 0.067 | 0.0728 ± 0.011 |
| UCGACCUACAGUCUUGCAUAGUAUUUAGUUA | 1.16 ± 0.063 | 0.0611 ± 0.012 |
